This is part of a sample that, as a whole, favours compounds with a hit. Of some 83,000 tested, about 20% had one in any assay.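 Values shown are percent growth following 48 h exposure of cells in 96-well plates to a single concentration of compound; below 10 was considered active.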 The source made the active and inactive calls.
Columns and labels:
Assay in all cases: NCI-60 one-dose screen, 48 h (100 = growth as untreated, 0 = no growth, -100 = all killed)
Settings in all cases: 10 µM unless noted
DU-145 prostate = test system: DU-145 prostate
K-562 leukemia = test system: K-562 leukemia
MALME-3M melanoma = test system: MALME-3M melanoma
MDA-MB-231 breast = test system: MDA-MB-231 breast
RXF 393 renal = test system: RXF 393 renal
SF-268 CNS = test system: SF-268 CNS
SF-295 CNS = test system: SF-295 CNS
SF-539 CNS = test system: SF-539 CNS
UACC-257 melanoma = test system: UACC-257 melanoma
M14 melanoma = test system: M14 melanoma
HCT-15 colon = test system: HCT-15 colon
HT29 colon = test system: HT29 colon
SNB-75 CNS = test system: SNB-75 CNS
SNB-19 CNS = test system: SNB-19 CNS
U251 CNS = test system: U251 CNS
PC-3 prostate = test system: PC-3 prostate
SK-MEL-5 melanoma = test system: SK-MEL-5 melanoma
UACC-62 melanoma = test system: UACC-62 melanoma
LOX IMVI melanoma = test system: LOX IMVI melanoma
SK-MEL-28 melanoma = test system: SK-MEL-28 melanoma

Measured: growth

COc1ccc(C(C)=C(c2ccc(OCCN(C)C)cc2)c2ccc(OCCN(C)C)cc2)cc1
active: K-562 leukemia -67.4% | MALME-3M melanoma -74.4% | MDA-MB-231 breast -52.2% | RXF 393 renal -79.1% | SF-268 CNS -12% | SF-295 CNS -70.2% | SF-539 CNS -79.4% | UACC-257 melanoma -70.4% | M14 melanoma -85.8% | HCT-15 colon -46.1% | HT29 colon -53.5% | SNB-75 CNS 3.78% | U251 CNS -64.1% | PC-3 prostate 1.05% | SK-MEL-5 melanoma -82.6% | UACC-62 melanoma -66.3% | LOX IMVI melanoma -79.9% | SK-MEL-28 melanoma -88.4%
inactive: DU-145 prostate 20% | SNB-19 CNS 12.6%

COC(=O)c1ccc(NC2=C(Cl)C(=O)c3nc(C)ccc3C2=O)cc1
inactive: DU-145 prostate 68.5% | MALME-3M melanoma 74.7% | MDA-MB-231 breast 91.9% | RXF 393 renal 89.7% | SF-268 CNS 72.9% | SF-295 CNS 61.3% | SF-539 CNS 72.6% | UACC-257 melanoma 78.1% | M14 melanoma 59.9% | HCT-15 colon 22.7% | HT29 colon 90.5% | SNB-75 CNS 106% | SNB-19 CNS 61.9% | U251 CNS 46.9% | PC-3 prostate 57.3% | SK-MEL-5 melanoma 68.4% | UACC-62 melanoma 68.5% | LOX IMVI melanoma 45.1% | SK-MEL-28 melanoma 75.4%
active: K-562 leukemia 7.53%

CC(C)NC(=O)c1cc(-c2ccc(NC(=O)Nc3ccc(F)c(C(F)(F)F)c3)cc2)nc2cccnc12
inactive: DU-145 prostate 100% | K-562 leukemia 84.2% | MALME-3M melanoma 123% | MDA-MB-231 breast 92.3% | RXF 393 renal 81.9% | SF-268 CNS 92% | SF-295 CNS 86.2% | SF-539 CNS 90.3% | UACC-257 melanoma 101% | M14 melanoma 92.3% | HCT-15 colon 89.7% | HT29 colon 91% | SNB-75 CNS 80% | SNB-19 CNS 93.6% | U251 CNS 87.8% | PC-3 prostate 84.2% | SK-MEL-5 melanoma 93.2% | UACC-62 melanoma 97% | LOX IMVI melanoma 88.8% | SK-MEL-28 melanoma 100%

N#Cc1cnc2ccc(-c3cnc4n[nH]nc4c3)cc2c1N1CCc2cc(F)c(Cl)cc21
inactive: DU-145 prostate 14.6% | K-562 leukemia 28.1% | MDA-MB-231 breast 21.2% | SF-268 CNS 16.7% | UACC-257 melanoma 23.9% | M14 melanoma 21.2% | HCT-15 colon 12.3% | HT29 colon 28.1% | SNB-19 CNS 16.4% | U251 CNS 21.1% | PC-3 prostate 20.4% | LOX IMVI melanoma 10.1% | SK-MEL-28 melanoma 13.4%
active: MALME-3M melanoma 1.37% | RXF 393 renal -22.2% | SF-295 CNS 2.19% | SF-539 CNS 2.37% | SNB-75 CNS -0.117% | SK-MEL-5 melanoma -45% | UACC-62 melanoma 2.13%

C[C@]12CC[C@H]3[C@@H](CC=C4C[C@@H](O)CC[C@@]43C)[C@@H]1CC[C@@H]2[C@](C)(O)CCc1cccnc1
inactive: DU-145 prostate 53.5% | K-562 leukemia 26.4% | MALME-3M melanoma 47% | MDA-MB-231 breast 77.2% | RXF 393 renal 66.4% | SF-268 CNS 70.7% | SF-295 CNS 45% | SF-539 CNS 66.2% | UACC-257 melanoma 53.8% | M14 melanoma 85.6% | HCT-15 colon 70.2% | HT29 colon 69.1% | SNB-75 CNS 62% | SNB-19 CNS 71.4% | U251 CNS 74.1% | PC-3 prostate 70.1% | UACC-62 melanoma 62.6% | LOX IMVI melanoma 75.9% | SK-MEL-28 melanoma 74.4%
active: SK-MEL-5 melanoma 7.89%

C#Cc1nc(/C=C\CCCCCCC(=O)NO)cs1
active: MALME-3M melanoma -19.8% | MDA-MB-231 breast -11.8% | RXF 393 renal -4.23% | SF-539 CNS -81.3% | SNB-75 CNS -57.7% | LOX IMVI melanoma -82%
inactive: DU-145 prostate 39.2% | K-562 leukemia 14.7% | SF-268 CNS 79.4% | SF-295 CNS 65.3% | UACC-257 melanoma 38.2% | M14 melanoma 61.6% | HCT-15 colon 65.6% | HT29 colon 55% | SNB-19 CNS 71.6% | U251 CNS 70.6% | PC-3 prostate 66.9% | SK-MEL-5 melanoma 31.9% | UACC-62 melanoma 31.2% | SK-MEL-28 melanoma 54.1%

Cc1cccc(N2CCN(C3=C(Cl)C(=O)c4ncccc4C3=O)CC2)c1
active: K-562 leukemia 9.9%
inactive: DU-145 prostate 44.7% | MALME-3M melanoma 24.4% | MDA-MB-231 breast 84.8% | RXF 393 renal 52.2% | SF-268 CNS 82.9% | SF-295 CNS 101% | SF-539 CNS 92.1% | UACC-257 melanoma 61.5% | M14 melanoma 75.3% | HCT-15 colon 24.8% | HT29 colon 104% | SNB-75 CNS 84.3% | SNB-19 CNS 79.5% | U251 CNS 85.2% | PC-3 prostate 72.9% | SK-MEL-5 melanoma 95.2% | UACC-62 melanoma 74.3% | LOX IMVI melanoma 24.2% | SK-MEL-28 melanoma 92.1%
